Source: PubChem BioAssay (Tox21)
Results filed as inconclusive are left out. Active and inactive are the calls of the source. Unless noted, calls follow the shape of the dose curve; as a rule, active = well fitted curve in the direction sought with a large enough effect in the repeat runs; inconclusive = weak or mixed curves; inactive = no such curve, though single readings can be large; an effect the other way counts as inactive or inconclusive.

Tests used:
[1] = biological target: Retinoic acid receptor RXR-alpha (Homo sapiens) (UniProt P19793); assay: qHTS assay to identify small molecule agonists of the RXR signaling pathway (AID 1159527; calls by dose curve; also: nearly all actives have a fitted effect of over 35% in size)
Retinoic acid receptor RXR-alpha (Homo sapiens), sequence (P19793 whole entry, looked up): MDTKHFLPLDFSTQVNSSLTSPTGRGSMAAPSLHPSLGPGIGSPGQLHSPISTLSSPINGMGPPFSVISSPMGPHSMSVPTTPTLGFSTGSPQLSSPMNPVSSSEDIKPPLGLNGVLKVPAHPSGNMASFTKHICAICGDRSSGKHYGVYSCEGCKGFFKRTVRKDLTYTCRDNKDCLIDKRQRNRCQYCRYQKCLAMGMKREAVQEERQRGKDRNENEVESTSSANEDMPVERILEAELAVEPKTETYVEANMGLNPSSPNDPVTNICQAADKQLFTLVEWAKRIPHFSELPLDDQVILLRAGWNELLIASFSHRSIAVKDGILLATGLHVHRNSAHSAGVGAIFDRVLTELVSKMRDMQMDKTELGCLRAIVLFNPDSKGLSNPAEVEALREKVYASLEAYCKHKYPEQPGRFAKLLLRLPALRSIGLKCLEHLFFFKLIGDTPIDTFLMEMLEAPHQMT
Procedure, shortened: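 Agonist-mode beta-lactamase reporter assay: HEK 293T RXR-alpha-UAS-bla cells treated 16 hr at 37 C with compounds, 9-cis retinoic acid as positive control. LiveBLAzer FRET substrate, 405 nm excitation, 460/530 nm emission.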

[2] = qHTS assay to identify small molecule agonists of the RXR signaling pathway - cell viability counter screen (AID 1159529); also: series mostly up to about 77 µM; nearly all actives have a fitted effect of over 50% in size
Procedure, shortened: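 CellTiter-Glo luminescence gave viability in the wells also read for beta-lactamase. Cells (RXR-alpha-UAS-bla HEK 293T, 2% charcoal-stripped FBS medium) had 5 hr plating, then 16 hr compound exposure at 37 C; tetraoctyl ammonium bromide served as positive control.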

[3] = qHTS assay to identify small molecule antagonists of the retinoid acid receptor (RAR) signaling pathway - cell viability counter screen (AID 1159551); also: nearly all actives have a fitted effect of over 35% in size
Procedure, shortened: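 Luminescent ATP quantitation (CellTiter-Glo) gave cell viability in C3RL4 cells exposed to test chemicals for 6 h at 37 C alongside 1 uM final retinol.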

[4] = qHTS assay to identify small molecule antagonists of the retinoic acid receptor (RAR) signaling pathway (AID 1159552; also: nearly all actives have a fitted effect of over 50% in size)
Procedure, shortened: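 Luminescent RARE reporter read-out in C3RL4 cells: 6 hr co-treatment at 37 C of test compounds with retinol at 1 uM final. Cells plated overnight beforehand; luciferase reagent incubated 30 min at room temperature before reading.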

[5] = qHTS assay to identify small molecule agonists of the retinoic acid receptor (RAR) signaling pathway (AID 1159553); also: potency is read from the fitted curve at half-maximal effect
Procedure, shortened: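 Luminescence from a RARE-driven luciferase reporter in C3RL4 cells served as the read-out, measured after 30 min with detection reagent at room temperature. Compounds in DMSO were applied for 6 hr at 37 C following overnight seeding.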

[6] = qHTS assay to identify small molecule antagonists of the estrogen related receptor (ERR) signaling pathway from Tox21 library - cell viability counter screen (AID 1224834); also: nearly all actives have a fitted effect of over 30% in size
Procedure, shortened: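 Fluorescence from CellTiter-Fluor gives the viability read-out, taken 30 min after reagent addition. Before that, ERR cells seeded 6 h earlier were incubated with compounds for 17.5 h at 37 C.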

[7] = biological target: Luciferin 4-monooxygenase (Photinus pyralis) (UniProt P08659); assay: qHTS assay to identify small molecule inhibitors of firefly luciferase (AID 1224835); also: series mostly up to about 120 µM; nearly all actives have a fitted effect of over 25% in size
Luciferin 4-monooxygenase (Photinus pyralis), sequence (P08659 whole entry, looked up): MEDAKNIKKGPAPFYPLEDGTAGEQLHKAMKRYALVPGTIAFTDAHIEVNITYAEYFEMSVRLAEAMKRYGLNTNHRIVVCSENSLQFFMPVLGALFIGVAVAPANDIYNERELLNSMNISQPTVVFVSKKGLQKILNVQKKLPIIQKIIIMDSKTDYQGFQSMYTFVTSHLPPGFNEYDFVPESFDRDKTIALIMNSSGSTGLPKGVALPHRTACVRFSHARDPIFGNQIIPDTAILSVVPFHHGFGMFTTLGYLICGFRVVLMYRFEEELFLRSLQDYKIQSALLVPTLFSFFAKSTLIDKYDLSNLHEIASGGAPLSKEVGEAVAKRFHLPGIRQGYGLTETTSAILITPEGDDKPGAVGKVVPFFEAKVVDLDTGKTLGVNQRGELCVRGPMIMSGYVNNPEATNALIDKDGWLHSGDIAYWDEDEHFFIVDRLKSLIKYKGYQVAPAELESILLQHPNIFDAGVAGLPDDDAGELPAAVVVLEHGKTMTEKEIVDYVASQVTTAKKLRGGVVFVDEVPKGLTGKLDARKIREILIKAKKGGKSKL
Procedure, shortened: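 Biochemical qHTS: compounds run as interplate titrations against purified firefly enzyme, with D-luciferin and ATP each at its KM concentration. Light output recorded by CCD imaging.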

[8] = qHTS assay to identify small molecule agonists of the constitutive androstane receptor (CAR) signaling pathway - cell viability counter screen (AID 1224836); also: series mostly up to about 92 µM; nearly all actives have a fitted effect of over 45% in size
Procedure, shortened: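 Cell viability multiplexed with the CAR agonist screen: CellTiter-Fluor fluorescence after 23 hr at 37 C. HepG2-CYP2B6-hCAR cells got compounds at 15 concentrations with PK11195 at 0.75 uM final.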

[9] = qHTS assay to identify small molecule antagonists of the constitutive androstane receptor (CAR) signaling pathway - cell viability counter screen (AID 1224837); also: series mostly up to about 92 µM; nearly all actives have a fitted effect of over 45% in size
Procedure, shortened: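 HepG2-CYP2B6-hCAR cells, 2500/well, 4 hr pre-incubation; compound titration, 15 conc.; CITCO 50 nM final; 23 hr, 37 C/5% CO2; CellTiter-Fluor, fluorescence intensity.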

[10] = biological target: Nuclear receptor subfamily 1 group I member 3 (Homo sapiens) (UniProt Q14994); assay: qHTS assay to identify small molecule antagonists of the constitutive androstane receptor (CAR) signaling pathway (AID 1224838);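 also: HepG2 cells stably expressing hCAR with CYP2B6 luciferase reporter stimulated by CITCO; nearly all actives have a fitted effect of over 40% in size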
Nuclear receptor subfamily 1 group I member 3 (Homo sapiens), sequence (Q14994 whole entry, looked up): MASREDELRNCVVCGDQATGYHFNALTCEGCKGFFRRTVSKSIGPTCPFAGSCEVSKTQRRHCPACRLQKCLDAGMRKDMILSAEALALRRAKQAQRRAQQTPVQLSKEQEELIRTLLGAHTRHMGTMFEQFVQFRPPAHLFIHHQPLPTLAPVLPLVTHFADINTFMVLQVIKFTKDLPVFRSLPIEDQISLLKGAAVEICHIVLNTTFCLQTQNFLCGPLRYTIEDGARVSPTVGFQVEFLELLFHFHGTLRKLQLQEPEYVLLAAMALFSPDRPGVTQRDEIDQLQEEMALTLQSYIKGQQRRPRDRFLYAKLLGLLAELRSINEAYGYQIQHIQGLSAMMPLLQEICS
Procedure, shortened: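 HepG2-CYP2B6-hCAR cells; 4 h pre-incubation; cpd (15 conc) + CITCO 50 nM final; 24 h, 37 C/5% CO2; ONE-Glo, luminescence.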

[11] = biological target: Nuclear receptor subfamily 1 group I member 3 (Homo sapiens) (UniProt Q14994); assay: qHTS assay to identify small molecule agonists of the constitutive androstane receptor (CAR) signaling pathway (AID 1224839); also: nearly all actives have a fitted effect of over 15% in size; also: potency is read from the fitted curve at half-maximal effect;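 as to activation: HepG2 cells stably carrying human CAR and a CYP2B6 luciferase reporter; series mostly up to about 92 µM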
Procedure, shortened: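 Luminescent ONE-Glo read-out after 24 hr, 37 C exposure of double-stable HepG2-CYP2B6-hCAR reporter cells to a 15-point compound series, in the presence of 0.75 uM PK11195 (final).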

[12] = qHTS assay to identify small molecule antagonists of the estrogen related receptor signaling pathway with the pleiotropic PPARgamma coactivator (PGC) from Tox21 10K library - cell viability counter screen (AID 1224840; active = well fitted cell-killing curve with a large enough effect in the repeat runs, not every such curve was filed as active; also: nearly all actives have a fitted effect of over 40% in size)
Procedure, shortened: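 PGC/ERR cells, 2,000/well; 6 h pre-incubation 37 C/5% CO2; cpd in DMSO via pin tool; 17.5 h 37 C; CellTiter-Fluor, 30 min; fluorescence.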

[13] = qHTS assay to identify small molecule antagonists of the estrogen related receptor signaling pathway with the pleiotropic PPARgamma coactivator (PGC) from Tox21 10K library (AID 1224841; call rule not given here; also: series mostly up to about 92 µM; actives are mostly falling curves and most rising ones were filed inactive; nearly all actives have a fitted effect of over 50% in size)
Procedure, shortened: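 PGC/ERR cell line, 2,000 cells/well; 6 h pre-incubation 37 C/5% CO2; compounds (DMSO) pinned in; 18 h, 37 C; One-Glo, 30 min RT; luminescence.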

[14] = qHTS assay to identify small molecule agonists of the estrogen related receptor signaling pathway with the pleiotropic PPARgamma coactivator (PGC) from Tox21 10K library (AID 1224842); also: nearly all actives have a fitted effect of over 15% in size
Procedure, shortened: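 PGC/ERR reporter cell line, 2,000 cells per well, incubated 6 h at 37 C before 23 nL compound in DMSO was added. After 18 h at 37 C, One-Glo luminescence read following 30 min at room temperature.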
% is scaled to controls: 0 for no effect and ±100 for the full control effect.

CC(C)NC(=O)NC(C)C
inactive: Potency [1] | Potency [2] | outcome [3] | Potency [4] | Potency [6] | Potency [7] | Potency [8] | Potency [9] | Potency [10] | Potency [11] | Potency [12] | Potency [13] | outcome [14]
active: Potency [5] 0.969 µM

O=c1[nH]c(=O)n([C@H]2C[C@H](O)[C@@H](CO)O2)cc1I
inactive: Potency [1] | Potency [2] | outcome [3] | Potency [4] | Potency [5] | Potency [6] | Potency [7] | Potency [8] | Potency [9] | Potency [10] | Potency [12] | outcome [14]
active: Potency [11] 11.9 µM

CCC(=O)OC(C)c1ccccc1 (stereo unspecified)
inactive: Potency [1] | Potency [2] | outcome [3] | Potency [4] | Potency [5] | Potency [6] | Potency [7] | Potency [8] | Potency [9] | Potency [10] | Potency [11] | Potency [12] | Potency [13] | outcome [14]

FC1(F)C(F)(F)C(F)(F)C2(F)C(F)(F)C(F)(F)C(F)(F)C(F)(F)C2(F)C1(F)F (stereo unspecified)
inactive: Potency [1] | Potency [2] | outcome [3] | Potency [4] | Potency [5] | Potency [6] | Potency [7] | Potency [8] | Potency [9] | Potency [10] | Potency [11] | Potency [13] | outcome [14]

CCCCC(CC)COC(=O)c1ccccc1O (stereo unspecified)
inactive: Potency [1] | Potency [2] | outcome [3] | Potency [4] | Potency [5] | Potency [6] | Potency [7] | Potency [8] | Potency [9] | Potency [10] | Potency [11] | Potency [13] | outcome [14]

CCS(=O)(=O)c1ccc(OC)c(C(=O)OC)c1
inactive: Potency [1] | Potency [2] | outcome [3] | Potency [4] | Potency [5] | Potency [6] | Potency [7] | Potency [8] | Potency [9] | Potency [10] | Potency [11] | Potency [12] | Potency [13] | outcome [14]

N=C(N)c1ccc(OCCCOc2ccc(C(=N)N)cc2)cc1
inactive: Potency [1] | Potency [2] | outcome [3] | Potency [4] | Potency [5] | Potency [6] | Potency [7] | Potency [8] | Potency [9] | Potency [10] | Potency [11] | outcome [14]

CCCCCSCCCCC
inactive: Potency [1] | Potency [2] | outcome [3] | Potency [4] | Potency [5] | Potency [6] | Potency [7] | Potency [8] | Potency [9] | Potency [10] | Potency [11] | Potency [13] | outcome [14]

Cc1cccn2c(=O)c(-c3nnn[nH]3)cnc12
inactive: Potency [1] | Potency [2] | activity change, negative = cytotoxicity [3] 2.52% [at 19 µM] | activity, negative = inhibition [4] 1.95% [at 19 µM] | Potency [5] | viability change, negative = cytotoxic [6] 0.715% [at 19 µM] | activity change, negative = inhibition [7] 1.24% [at 23.6 µM] | viability change, negative = cytotoxic [8] 10.1% [at 19 µM] | activity change, negative = cytotoxicity [9] -0.444% [at 19 µM] | activity, negative = inhibition [10] -0.816% [at 19 µM] | viability change, negative = cytotoxic [12] 11.8% [at 19 µM] | activity, negative = inhibition [13] 13.5% [at 19 µM] | activation [14] 4.84% [at 19 µM]

C=C(C)C(=O)OCCCCCCCC(C)C
inactive: Potency [1] | Potency [2] | outcome [3] | Potency [4] | Potency [5] | Potency [6] | Potency [7] | Potency [8] | Potency [9] | Potency [10] | Potency [11] | Potency [12] | outcome [14]

COCCCOCCCOC
inactive: Potency [1] | Potency [2] | outcome [3] | Potency [4] | Potency [5] | Potency [6] | Potency [7] | Potency [8] | Potency [9] | Potency [10] | Potency [11] | Potency [12] | outcome [14]

CC(C)OC(=O)c1ccccc1
inactive: Potency [1] | Potency [2] | outcome [3] | Potency [4] | Potency [5] | Potency [6] | Potency [7] | Potency [8] | Potency [9] | Potency [10] | Potency [11] | Potency [13] | outcome [14]

C=C[Si](OC(=C)C)(OC(=C)C)OC(=C)C
inactive: Potency [1] | Potency [2] | outcome [3] | Potency [4] | Potency [5] | Potency [6] | Potency [7] | Potency [8] | Potency [9] | Potency [10] | Potency [11] | Potency [12] | outcome [14]
